The results in this text go back to PubChem BioAssay (NCATS).

Test [1] concerns the target Cellular tumor antigen p53 (Homo sapiens) (UniProt P04637). Briefly: Primary qHTS for small molecule compounds that upregulate eGFP-tagged delta133p53alpha (in N-terminal) cells. (AID 2060322). Further: nearly all actives have a fitted effect of over 75% in size. Further: potency means the concentration at half of the fitted maximal effect.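 On activation: series mostly up to about 56 µM; 0% = DMSO vehicle and 100% = reference activator.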 The conditions noted are these: NCI-H358 eGFP-delta133p53alpha fluorescence, 24 h; activation: stronger effect = higher value. The essentials:
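NCI-H358 cells pre-induced 24 h with 10 ng/ml doxycycline to express N-terminal eGFP-delta133p53alpha, then dosed 24 h at 37C without doxycycline; fixed, Hoechst-stained, GFP intensity by laser scanning cytometry, normalized to DMSO (0%) and 57.5 uM 5-azacytidine (100%).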
For orientation: Quantitative high-throughput screening tests each substance at several concentrations.

In test [2] the target is Aldehyde dehydrogenase, mitochondrial (Homo sapiens) (UniProt P05091). As to the kind of experiment: qHTS for Inhibitors of the Aldehyde Dehydrogenase Family (ALDH2) Primary screen (AID 2061308).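 Further: plate controls were vehicle for no effect and reference inhibitor for full effect; nearly all actives have a fitted effect of over 55% in size.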
For test [3], the target named is Retinaldehyde dehydrogenase 3 (Homo sapiens) (UniProt P47895). As to the kind of experiment: qHTS for Inhibitors of the Aldehyde Dehydrogenase Family (ALDH1A3) Primary screen (AID 2061315).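 Further: plate controls were DMSO vehicle for no effect and reference inhibitor for full effect.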

Where “and” joins values, the source holds several entries; their conditions need not be identical. Equal values may be shown once. Records with an inconclusive call do not appear. Values without a mark were called inactive. Calls of active or inactive are those of the source. The call rests on the fitted dose curve; in most records, active means well fitted curve in the direction sought with a large enough effect; inconclusive means small, poorly fitted or top-dose-only effect, or another doubt; inactive means no such curve, though single readings can be large; an effect the other way counts as inactive or inconclusive.

Cellular tumor antigen p53 (Homo sapiens), sequence (P04637 whole entry, looked up): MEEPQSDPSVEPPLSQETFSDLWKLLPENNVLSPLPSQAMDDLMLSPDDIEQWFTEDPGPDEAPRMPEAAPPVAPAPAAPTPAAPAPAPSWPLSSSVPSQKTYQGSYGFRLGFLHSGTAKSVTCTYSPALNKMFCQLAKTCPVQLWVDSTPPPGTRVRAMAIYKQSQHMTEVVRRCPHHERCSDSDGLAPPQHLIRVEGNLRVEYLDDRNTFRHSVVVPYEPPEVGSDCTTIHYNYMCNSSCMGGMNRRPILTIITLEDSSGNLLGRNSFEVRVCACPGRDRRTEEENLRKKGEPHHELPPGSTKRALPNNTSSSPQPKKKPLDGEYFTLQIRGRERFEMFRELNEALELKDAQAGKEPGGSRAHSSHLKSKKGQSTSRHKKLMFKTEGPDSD

Regarding `C[C@@H](c1nc(-c2ccc(C#N)cc2)cs1)[C@](O)(Cn1cncn1)c1cc(F)ccc1F`, in test [1], the activation was -2.33%. Moreover, the Potency result in test [2] and in test [3] was “inactive” in each case.

Take `C=C1CCC2[C@](C)(CCC[C@]2(C)C(=O)O)[C@H]1CC/C(C)=C/C(=O)OC` (some centres not stated): in test [1], the activation was 17.9%. Further, the Potency result in test [2] and in test [3] was “inactive” each time.

Take `C=CC1(C)C=C2CC[C@H]3[C@@](C)(C(=O)O)CCC[C@]3(C)C2CC1` (some centres not stated): the activation in test [1] is -0.763%. Besides, the Potency result in test [2] and in test [3] was “inactive” throughout.

In the case of `CC(C)C(C#N)O[C@@H]1O[C@H](CO[C@@H]2O[C@@H](C)[C@H](O)[C@@H](O)[C@H]2O)[C@@H](O)[C@H](O)[C@H]1O` (some centres not stated), the activation in test [1] was -3.82%. The Potency entry in test [2] and in test [3] was “inactive” throughout.

With `COC(=O)C12C(=O)C(C)=C(O)C1(C)C(C)=CC1C34CCC(OC3=O)C(C)(C)C4CCC12C` (configuration not stated), the activation in test [1] is -16%. Further, the Potency entry in test [2] and in test [3] was “inactive” throughout.

Consider `CC1=CC2(O)/C=C/C(C)(O)CC(O)/C=C/C(=O)OC23C(=O)NC(CC(C)C)C3C1C` (configuration not stated), for which the activation in test [1] is -2.29%. For the same compound, the Potency result in test [2] and in test [3] was “inactive” each time.

For `C=CC(C)(O)CC/C=C(\C)C(=O)OC1CC2(C(=O)O)CCC3(C)C(=CCC4C5(C)CCC(OC6OC(COC7OCC(O)C(O)C7O)C(O)C(OC7OCC(O)C(O)C7O)C6OC6OC(CO)C(O)C(O)C6OC6OCC(O)C(O)C6O)C(C)(C)C5CCC43C)C2CC1(C)C` (configuration not stated), the activation in test [1] is -7.14%. Besides, the activity change, negative = inhibition in test [2] was 3.26% [at 11.2 µM]; in test [3] it was -4.78% [at 11.2 µM].

With `CC(C)=CCC/C(C)=C/CO[C@@H]1O[C@H](CO)[C@@H](O)[C@H](O)[C@H]1O`, the activation in test [1] is -4.46%. Besides, the Potency entry in test [2] and in test [3] was “inactive” in each case.

Consider `C/C=C(/C)C(=O)O[C@H]1C[C@]2(C)O[C@@H]2[C@@H](OC(C)=O)[C@@]2(C)CC[C@@](O)(C(C)C)[C@H]12`, for which the activation in test [1] is -19.1%. Moreover, the Potency result in test [2] and in test [3] was “inactive” throughout.

As to `COc1ccc(/C=C/C(=O)O[C@@H]2[C@@H](O)[C@@H](O)[C@H](O[C@H]3[C@@H]4C=CO[C@@H](O[C@@H]5O[C@H](CO)[C@@H](O)[C@H](O)[C@H]5O)[C@@H]4[C@@]4(CO)O[C@@H]34)O[C@H]2C)cc1`, the activation in test [1] is -16%. For the same compound, the Potency entry in test [2] and in test [3] was “inactive” in each case.

In the case of `COc1cc(O[C@@H]2O[C@H](CO)[C@@H](O)[C@H](O)[C@H]2O)c(CCC(=O)OC[C@H]2O[C@@H](Oc3cc(OC)c(C4OC(=O)C(C)(O)C4O)cc3CCC(=O)O)[C@H](O)[C@@H](O)[C@@H]2O)cc1C1OC(=O)C(C)(O)C1O` (some centres not stated), in test [1], the activation was -6.11%. The Potency entry in test [2] and in test [3] was “inactive” in each case.

As for `O=C1NC(Cc2ccc(O)cc2)C(=O)N2CCCC12` (configuration not stated), the activation in test [1] is -19.8%. Moreover, the Potency entry in test [2] and in test [3] was “inactive” throughout.

On to `COc1c2c(c(C)c3c1C(=O)OC3)OC1(C)CC(O)C34OC(O)(CCC3(C)C1C2)OC4(C)C` (configuration not stated), for which, in test [1], the activation is -6.87%. Further, the Potency entry in test [2] and in test [3] was “inactive” in each case.

With `CC(=O)OCC(Cc1ccccc1)NC(=O)C(Cc1ccccc1)NC(=O)c1ccccc1` (configuration not stated), the activation in test [1] was -13%. Also, the Potency result in test [2] and in test [3] was “inactive” throughout.

With `COc1ccc(C(O)C(C)OC2OC(CO)C(O)C(O)C2O)cc1` (configuration not stated), the activation in test [1] was -7.63%. For the same compound, the Potency result in test [2] and in test [3] was “inactive” throughout.

As to `C[C@@H]1C[C@H](C)CN(CCC(=O)Nc2ccc(Br)cc2)C1`, in test [1], the activation was 13.4%. Further, the Potency entry in test [2] and in test [3] was “inactive” each time.

Take `C=C1CCC2C(OC(=O)C2(O)COC(C)=O)C2C(=C)C(O)CC12` (configuration not stated): the activation in test [1] was -3.82%. Besides, the Potency entry in test [2] and in test [3] was “inactive” in each case.

Regarding `FC(F)(F)c1ccc(Nc2nc3ccc(Oc4ccnc(-c5ncc(C(F)(F)F)[nH]5)c4)cc3[nH]2)cc1`, the activation in test [1] is -7.84% and 12.4%. The Potency entry in test [2] and in test [3] was “inactive” each time.

For `COc1cc(-c2cc(-c3cccc(O)c3)cnc2N)cc(OC)c1OC`, in test [1], the Potency was 16.9 µM (active). The Potency result in test [2] and in test [3] was “inactive” in each case.

Turning to `C=C[C@](C)(CC/C=C(\C)C(=O)O)O[C@@H]1OC[C@H](O)[C@H](O)[C@H]1O`, the activation in test [1] is 7.14%. Also, the Potency result in test [2] and in test [3] was “inactive” throughout.

On to `C=C[C@H]1[C@H](O[C@@H]2O[C@H](CO)[C@@H](O)[C@H](O)[C@H]2O)OC=C(C(=O)OC)[C@H]1CCO`, for which the activation in test [1] is -7.63%. Further, the Potency entry in test [2] and in test [3] was “inactive” each time.

In the case of `O=C(CCO[C@@H]1O[C@H](CO)[C@@H](O)[C@H](O)[C@H]1O)c1ccc(O)cc1`, in test [1], the activation was -6.87%. For the same compound, the Potency entry in test [2] and in test [3] was “inactive” in each case.

With `CC(C)(O)C1=CCC23COC(C2)C(O)(C(=O)O)CCC13` (configuration not stated), the activation in test [1] is -6.87%. Moreover, the Potency entry in test [2] and in test [3] was “inactive” each time.

In the case of `C#CCCCn1cc(-c2cccc3c2N[C@H](C)CC(=O)N3)cn1`, the activation in test [1] is 8.93%. The Potency entry in test [2] and in test [3] was “inactive” in each case.
